From ChEMBL document CHEMBL3433997, “St. Jude Leishmania screening dataset” (2016)

Tests used:
Assay type in all cases: functional
[1] = target: Solute carrier family 2, facilitated glucose transporter member 1 (Homo sapiens) (UniProt P11166); experiment: ST_JUDE_LEISH: Cytotoxicity at 2uM final concentration against transgenic Leishmania Mexicana promastigotes LmGLUT1 that are glucose transport deficient and complemented with the human glucose transporter GLUT1. Activity is measured by DNA content using SYBR green in vitro
[2] = target: Hexose transporter 1 (Plasmodium falciparum) (UniProt O97467); experiment: ST_JUDE_LEISH: Cytotoxicity at 2uM final concentration against transgenic Leishmania Mexicana promastigotes LmPfHT that are glucose transport deficient and complemented with the Plasmodium falciparum hexose transporter. Activity is measured by DNA content using SYBR green in vitro
[3] = target: Glucose transporter (Leishmania mexicana) (UniProt O61059); experiment: ST_JUDE_LEISH: Cytotoxicity at 2uM final concentration against transgenic Leishmania Mexicana promastigotes LmGT2 that are glucose transport deficient and complemented with the L. Mexicana glucose transporter 2. Activity is measured by DNA content using SYBR green in vitro

Chain of Solute carrier family 2, facilitated glucose transporter member 1 (Homo sapiens) (P11166 whole entry): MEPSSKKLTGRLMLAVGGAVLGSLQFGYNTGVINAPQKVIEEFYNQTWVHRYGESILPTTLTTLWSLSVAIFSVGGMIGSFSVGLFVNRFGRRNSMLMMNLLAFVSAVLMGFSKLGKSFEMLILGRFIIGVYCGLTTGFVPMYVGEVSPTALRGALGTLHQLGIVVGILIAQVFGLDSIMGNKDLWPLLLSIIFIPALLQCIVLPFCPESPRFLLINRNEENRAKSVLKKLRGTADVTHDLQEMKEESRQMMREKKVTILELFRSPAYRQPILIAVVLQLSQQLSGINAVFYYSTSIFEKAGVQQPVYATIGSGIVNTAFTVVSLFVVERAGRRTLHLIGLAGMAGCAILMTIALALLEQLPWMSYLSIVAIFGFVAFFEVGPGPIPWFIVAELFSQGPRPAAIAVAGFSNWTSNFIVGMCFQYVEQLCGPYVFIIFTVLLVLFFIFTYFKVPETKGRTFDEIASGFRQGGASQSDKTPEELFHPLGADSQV

**Q.** Which results are given for `O=C(Nc1cccc(-c2ccc(CN3CCCC3)cc2)c1)c1ccc(Cl)cc1`?
**A.** inhibition [1]: 3.03%; inhibition [2]: 1.53%; inhibition [3]: 1.42%

**Q.** Which inhibition [1] does the source give for `N#Cc1ccc2c(c1)CCN(CCC1CCC(NC(=O)/C=C/c3ccc(F)c4ccccc34)CC1)CC2` (stereo unspecified) here?
**A.** The inhibition was 16.1%.

**Q.** What about the inhibition [2] of the same molecule?
**A.** Its inhibition is 20.9%.

**Q.** What about the inhibition [3] of the same molecule?
**A.** Its inhibition is 11.4%.

**Q.** For `CCOC(=O)COc1cccc(CNc2ccc3nc(N)nc(N)c3c2)c1`, which inhibition [1] is on record?
**A.** The inhibition was 2.95%.

**Q.** And the inhibition [2]?
**A.** The inhibition was 1.84%.

**Q.** What about the inhibition [3] of the same molecule?
**A.** Its inhibition is 1.48%.

**Q.** Which results are given for `CC(C)(C)N1CCC(N(Cc2ccc(-c3ccc(C(F)(F)F)cc3)cc2)C(=O)Cn2c(CCc3cccc(F)c3F)cc(=O)c3cccnc32)CC1`?
**A.** inhibition [1]: -0.12%; inhibition [2]: -1.34%; inhibition [3]: -1.6%

**Q.** `O=C(/C=C/c1ccc(Cl)c(Cl)c1)NCCCCCN1CCC(NC(=O)Nc2cc(Cl)cc(Cl)c2)CC1` was tested. Which inhibition [1] did it give?
**A.** Its inhibition is 8.59%.

**Q.** And the inhibition [2]?
**A.** Its inhibition is 9.64%.

**Q.** And the inhibition [3]?
**A.** The inhibition was 9.93%.

**Q.** What does the source list for `CN(C)c1ccc(-c2cscc2C(=O)NC2CCCN(Cc3cccnc3)C2)cc1` (stereo unspecified)?
**A.** inhibition [1]: -0.4%; inhibition [2]: -0.27%; inhibition [3]: -0.28%

**Q.** Which inhibition [1] does the source give for `O=C(NCCc1ccccc1)N(Cc1ccccc1-c1ccc(CNC2CCCC2)cc1)C1CCN(Cc2ccccc2)CC1` here?
**A.** The inhibition was 7.74%.

**Q.** And the inhibition [2]?
**A.** The inhibition was 7.15%.

**Q.** What about the inhibition [3] of the same molecule?
**A.** Its inhibition is 5.58%.

**Q.** What does the source list for `COc1cc(NC(=O)c2sc(-c3ccc(Cl)cc3)cc2Cl)ccc1OCCN1CCCC1`?
**A.** inhibition [1]: 9.58%; inhibition [2]: 9.57%; inhibition [3]: 9.29%

**Q.** With `CCN(CC)CCCC(C)Nc1c2ccc(Cl)cc2nc2ccc(OC)cc12` (stereo unspecified) as the molecule, how does the inhibition [1] read?
**A.** The inhibition was 5.81%.

**Q.** What about the inhibition [2] of the same molecule?
**A.** Its inhibition is 1.67%.

**Q.** What about the inhibition [3] of the same molecule?
**A.** The inhibition was 3.71%.

**Q.** For `COc1ccc(CNc2nccc3ccc(-c4ccc(N)nc4)cc23)cc1`, which inhibition [1] is on record?
**A.** The inhibition was -2.02%.

**Q.** What about the inhibition [2] of the same molecule?
**A.** The inhibition was -0.06%.

**Q.** What about the inhibition [3] of the same molecule?
**A.** Its inhibition is -0.73%.

**Q.** How did the inhibition [1] turn out when `CN(C)C(=O)O[C@@H]1CN[C@H](C#Cc2cc3ncnc(Nc4ccc5c(cnn5Cc5cccc(F)c5)c4)c3s2)C1` was run?
**A.** The inhibition was 10.1%.

**Q.** What about the inhibition [2] of the same molecule?
**A.** Its inhibition is 9.66%.

**Q.** What about the inhibition [3] of the same molecule?
**A.** The inhibition was 10.1%.

**Q.** Which results are given for `CCn1c(=O)c(C(=O)Nc2cc(Cl)c(OC)cc2OC)nc2ccccc21`?
**A.** inhibition [1]: 11.7%; inhibition [2]: 9.32%; inhibition [3]: 10.5%
